# In PubChem BioAssay (NCI):
# About 83,000 compounds went through this panel and 20% of them were active in at least one assay; those are over-represented in the sample as a whole.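 Single-dose data. Exposure time 48 hours. Values below 10 considered active.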 A number with no mark means an inactive call. Calls of active or inactive are those of the source.
# What was measured:
# Assay in all cases: NCI-60 one-dose screen, 48 h (100 = growth as untreated, 0 = no growth, -100 = all killed)
# Settings in all cases: 10 µM unless noted
# T-47D breast = system: T-47D breast
# MDA-MB-435 melanoma = system: MDA-MB-435 melanoma
# SW-620 colon = system: SW-620 colon
# MCF7 breast = system: MCF7 breast
# HCT-116 colon = system: HCT-116 colon
# HCC-2998 colon = system: HCC-2998 colon
# KM12 colon = system: KM12 colon
Compound,growth (T-47D breast),growth (MDA-MB-435 melanoma),growth (SW-620 colon),growth (MCF7 breast),growth (HCT-116 colon),growth (HCC-2998 colon),growth (KM12 colon)
O=C1COCCN1c1ccc(NCc2cn(Cc3cccc4ccccc34)c3ccccc23)cc1,43.1%,98%,83%,63.4%,39.3%,103%,96.5%
O=C(OCc1ccc2c(Cl)cc(Cl)c(O)c2n1)N1CCNCC1,29.9%,48.9%,26.2%,34.6%,27.5%,60.2%,31.5%
CCOC(=O)/C(C#N)=C(\C)CCc1ccccc1,98.9%,110%,103%,91.9%,87.7%,-6.07% (active),113%
O=C(Nc1cc(-c2cccnc2)nc(NCCCN2CCOCC2)n1)c1cc(Br)cc(C(F)(F)F)c1,46.4%,9.55% (active),75.4%,38.6%,35.7%,37.8%,80%
CCOC(=O)CCC[P+](c1ccccc1)(c1ccccc1)c1ccccc1,27.5%,60.4%,84.7%,59.7%,63.4%,56.3%,44.7%
CCc1ccc(-c2ccc(COc3ccc(CC4SC(=O)NC4=O)cc3)cc2)cc1 (configuration not stated),41%,57.9%,80.7%,59.1%,51%,89.6%,64%
O=C(NCCCNC(=O)OCc1ccc2c(Br)cc(Br)c(O)c2n1)OCc1ccc2c(Br)cc(Br)c(O)c2n1,-58.2% (active),-71.2% (active),-44.7% (active),-28.1% (active),-66% (active),-42.5% (active),7.57% (active)
CCN(CC)c1ccc(/C=C/C=C2\NC(=O)NC2=O)cc1,31.9%,-5.48% (active),31.2%,20.4%,10.1%,37.2%,32.4%
Cc1cc(C)c(O)c(CNCCCNCc2cc(C)cc(C)c2O)c1,67.3%,2.52% (active),71.8%,38.2%,51.6%,-51.4% (active),61.3%
COc1ccc(C(C(=O)O)c2ccc(OC)cc2)cc1,118%,115%,107%,101%,108%,116%,111%
CC(C)[C@H]1COC(=O)N1[C@@H]1C(=O)N([C@@H](CCC(=O)N2CCN(C3CCCC3)CC2)C(=O)N[C@@H]2CCCc3ccccc32)[C@@H]1/C=C/c1cccc(Cl)c1,61.4%,32.7%,61.9%,34.7%,32.7%,51.8%,48.8%
O=C(Nc1cccc(F)c1)c1cc(=O)[nH]c2cc(Br)ccc12,48.1%,-21.8% (active),27.7%,17.6%,19.1%,65%,21.5%
O=C(O)c1cn(C2CC2)c2cc(N3CCN(Cc4c(O)ccc5ccccc45)CC3)c(F)cc2c1=O,29.5%,24.3%,28.2%,16.3%,12.7%,32.1%,37.5%
Nc1nc(Nc2ccccc2)c2ncn(Cc3cc4c(cc3Br)OCO4)c2n1,72.3%,-16.9% (active),20.5%,12.4%,7.79% (active),23%,11.6%
NNC(=O)c1ccc(C(=O)NN)cc1,133%,106%,99.2%,106%,108%,100%,107%
CC1(C)OC2[C@@H](CNC(=O)NC(=O)NC(=O)CI)O[C@@H](n3cnc4c(NC(=O)Nc5ccccc5)ncnc43)[C@H]2O1 (some centres not stated),49%,83.8%,-41.9% (active),33%,51.2%,94%,84.2%
Nc1nc(N)c2c(n1)NC(c1ccc(F)cc1)C1CCc3ccccc3C1=N2 (configuration not stated),49.7%,54.4%,67.3%,26.9%,31.9%,71.2%,50.1%
COc1ccc2[nH]c(C(=O)N3CCN(C(=O)OCc4ccc5c(Br)cc(Br)c(O)c5n4)CC3)cc2c1,-62.5% (active),-86.6% (active),-70.3% (active),-58.4% (active),-87.1% (active),-90.7% (active),-59.8% (active)

Compound,growth (T-47D breast),growth (MDA-MB-435 melanoma),growth (SW-620 colon),growth (MCF7 breast),growth (HCT-116 colon),growth (HCC-2998 colon),growth (KM12 colon)
CCCCC(CCCCCC(CCCC)C1NC(C)Cc2cc(OC)c(OC)cc21)C1NC(C)Cc2cc(OC)c(OC)cc21 (configuration not stated),-76.8% (active),-73.4% (active),-80.8% (active),-95.1% (active),-97.5% (active),-97.3% (active),-94.7% (active)
Cc1ccc(Oc2c(/C=N/NC(=O)Cn3c(=O)sc4ccccc43)c(C)nn2-c2ccccc2)cc1,20.4%,61.7%,68.4%,31.1%,37%,69.2%,49.3%
CCOC(=O)C(C(C)=O)c1nc2sc3cc(Cl)c(Cl)cc3n2c(=O)c1C#N (configuration not stated),78%,106%,116%,65.4%,101%,106%,98.6%
COc1cc(NCc2ccccc2O)c2ncccc2c1,90.4%,103%,102%,95.2%,64%,108%,103%
Nc1ccc2c(c1)Cc1cc(NC(=O)C(F)(F)F)ccc1-2,81.8%,102%,105%,60.1%,108%,105%,97.7%
O=C(CCN1CCCCC1)c1ccc(Cl)cc1,92.6%,105%,103%,91.8%,96.7%,112%,102%
O=C1COCCN1c1ccc(NCc2cn(Cc3ccccc3)c3ccccc23)cc1,44.9%,97.9%,84.9%,63.9%,62.9%,105%,104%
CCN=Cc1c(O)c(O)c(C(C)C)c2cc(C)c(-c3c(C)cc4c(C(C)C)c(O)c(O)c(C=NCC)c4c3O)c(O)c12,35%,68.1%,29.2%,27.3%,22.5%,38.9%,21.3%
O=C(Nc1cc(F)cc2cccnc12)c1cnc(N2CCNCC2)cn1,18%,77.3%,40.9%,10.2%,11%,85.6%,81.2%
Cc1cc(C)c(-c2cc(O)c(-c3c(C)cc(C)cc3C)cc2O)c(C)c1,43%,2.34% (active),26.2%,21.7%,22.6%,45.8%,23.9%
CC1(C(=O)O)CCC(N)(C(=O)O)C1(C)C (configuration not stated),98.4%,115%,108%,99.5%,110%,120%,111%
O=C(CCCCCCSc1nc(-c2ccc(Cl)cc2)cc(-c2ccc(Cl)cc2)n1)NO,13.2%,43.5%,35.8%,14.5%,18.4%,78.7%,47.4%
COc1ccc(C=C2c3ccccc3-c3ccccc32)cc1,46.6%,-10.4% (active),19.4%,13%,16.9%,73.6%,24.8%
COC(=O)[C@@H](NC(=O)NC(=O)NC(=O)CI)C(C)C,44.8%,90.5%,9.83% (active),59.9%,75%,113%,100%
COC(=O)C(=Cc1ccccc1[N+](=O)[O-])C(=O)OC,22.6%,15.5%,34.7%,15.4%,6.83% (active),55.2%,15.7%
O=C(Nc1ccc(Cl)c(C(F)(F)F)c1)Nc1ccc(-c2cccnc2)cc1N1CCC(CO)CC1,5.62% (active),15.5%,35.5%,16.2%,11.8%,13.9%,25.7%
CCC(C)[C@H](NC(=O)NC(=O)NC(=O)CI)C(=O)OC (some centres not stated),38.5%,69.5%,9.41% (active),42.1%,65.2%,103%,100%
Oc1cc(Nc2ccnc3cc(Cl)ccc23)c2ncccc2c1,52.1%,70%,66.6%,61%,69.3%,112%,87.6%
